GDH-TPI counter – GDH-TPI coupled enzyme inhibition counter-screen. GDH-TPI coupled enzyme counterscreen, NADH absorbance. inhibition, % at 4.8 µM. hit rate 1.2% among 360,000; in the data active = inhibition above about 30%;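 note: 0% = DMSO wells and 100% = wells lacking the enzyme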
Mtb hypoxia rep – Mtb hypoxia fluorescent reporter inhibition; M. tuberculosis hypoxia-regulated fluorescent reporter, fluorescence; fluorescence inhibition, % (concentration not given with the values); hit rate 0.1% among 300,000; AID 1159583; in the data active = fluorescence inhibition mostly above about 23%, no sharp cut-off; inactive = mostly below about 17%
FadD28 binding – M. tuberculosis FadD28 bisubstrate binding inhibition. hit rate 0.22% among 360,000. inhibition, % at 12.5 µM. AID 588549. FadD28 bisubstrate probe binding, fluorescence polarization; in the data active = inhibition above about 8.5%, passing the limit was not always enough
FBA Mtb inh – inhibitors of M. tuberculosis fructose-bisphosphate aldolase | purified M. tuberculosis FBA, fluorescence read-out | inhibition, % at 1 µM | hit rate 2.3% among 360,000; in the data active = inhibition above about 27%;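 note: 0% = vehicle and 100% = reference inhibitor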
Target sequence (P9WQA3 whole entry, looked up): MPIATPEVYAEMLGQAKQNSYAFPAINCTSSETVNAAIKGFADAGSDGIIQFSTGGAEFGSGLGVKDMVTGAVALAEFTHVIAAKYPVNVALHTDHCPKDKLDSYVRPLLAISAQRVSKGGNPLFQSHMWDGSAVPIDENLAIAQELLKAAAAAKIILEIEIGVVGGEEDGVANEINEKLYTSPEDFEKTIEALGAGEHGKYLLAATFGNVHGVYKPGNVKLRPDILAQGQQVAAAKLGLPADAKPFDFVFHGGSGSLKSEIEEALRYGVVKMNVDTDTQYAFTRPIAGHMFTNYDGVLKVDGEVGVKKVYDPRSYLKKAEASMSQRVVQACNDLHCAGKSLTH
BioA inh – blocks M. tuberculosis BioA enzyme activity. inhibition, % at 9.99 µM. purified M. tuberculosis BioA enzyme, plate reader. hit rate 0.096% among 360,000; in the data active = inhibition above about 40%
The depositor's hits bear a star; / = no result given; + = active, no number. The list is not random: actives were taken first. Their share in the collection is about 2.9%.

SMILES | GDH-TPI counter | Mtb hypoxia rep | FadD28 binding | FBA Mtb inh | BioA inh
CN(C)S(=O)(=O)c1ccc(S(=O)(=O)Nc2ccc3c(c2)oc2ccccc23)cc1 | 9 | 5 | 0 | -1 | 0
O=C(CCCN1C(=O)/C(=C/c2ccco2)SC1=S)Nc1cccc(C(=O)O)c1 | 6 | 18 | 18* | -1 | /
Cc1cc(=O)oc2cc3c(cc12)CCCN3 | 17 | 0 | 1 | + | -2
COc1ccc(/C=C/C(=O)c2ccoc2)cc1 | 38* | 14 | 1 | 1 | -1
CCOc1ccc(C(=O)Nc2nnc(NC(=S)Nc3ccccc3)s2)cc1 | 40* | / | -2 | -2 | 1
CC1(C)CC(=O)c2sc(NS(=O)(=O)Cc3ccccc3)nc2C1 | 50* | 9 | -2 | -1 | -1
COc1ccc(-c2csc3ncn(Cc4ccccc4)c(=O)c23)cc1 | 15 | -2 | -2 | 1 | -2
Cc1cccc(S(=O)(=O)N2CC[C@@H]3[C@H](CO)N(C)c4ccc(-c5ccc(C#N)cc5)cc4[C@@H]32)c1 | / | / | / | / | 0
O=C(NN1CCOCC1)c1c(-c2ccccc2)sc2ccccc12 | 2 | 10 | 1 | -1 | 0
Cc1noc(C)c1S(=O)(=O)Nc1ccc2c(c1)C(=O)N([C@@H](C)CO)C[C@@H](C)[C@@H](CN(C)S(C)(=O)=O)OCCCC[C@@H](C)O2 | / | / | / | / | -3
CNC[C@@H]1Oc2ccc(NS(=O)(=O)c3ccc(Cl)cc3)cc2C(=O)N([C@@H](C)CO)C[C@H]1C | / | / | / | / | -4
COCCn1c(C)cc(/C=C2\NC(=S)N(C)C2=O)c1C | 36* | 11 | -1 | -16 | /
COc1ccc(C#Cc2ccc([C@@H]3[C@H](CO)N4CCCCN(S(=O)(=O)c5cn(C)cn5)C[C@@H]34)cc2)cc1 | / | / | / | / | -1
O=C(N[C@@H]1CC[C@@H](CCNS(=O)(=O)c2ccc(F)cc2)O[C@H]1CO)c1cccnc1 | / | / | / | / | 7
C[C@@H]1CN([C@@H](C)CO)S(=O)(=O)c2ccc(C#CCN(C)C)cc2O[C@H]1CN(C)Cc1ccc(F)cc1 | / | / | / | / | 2
COc1ccc(OC)c(/C=C(\NC(=O)c2ccccc2)C(=O)N/N=C/c2ccc(C)s2)c1 | 49* | / | -3 | -3 | -2
Cc1noc(C)c1S(=O)(=O)N(C)C[C@@H]1Oc2ccc(NC(=O)Cc3cn(C)c4ccccc34)cc2CC(=O)N([C@H](C)CO)C[C@H]1C | / | / | / | / | 17
COC(=O)Cn1c(=O)c2c(n(Cc3ccccc3)c1=O)N/C(=C/c1ccc(OC)cc1)C2=O | 41* | 8 | 2 | -1 | /
CC(=O)Nc1ccc2nc(NC(=O)COc3ccc([N+](=O)[O-])cc3)sc2c1 | 7 | -3 | -2 | 2 | /
O=C(C[C@H]1CC[C@H](NC(=O)Nc2ccc3c(c2)OCO3)[C@@H](CO)O1)NCc1ccc2c(c1)OCO2 | / | / | / | / | -2
COc1ccc(/C=C/c2c(-c3ccc(OC)cc3)oc3ccc(-c4ccc(OC)cc4)cc23)cc1 | 7 | / | 2 | 7 | -3
CC(C)CC#Cc1cnc2c(c1)C(=O)N([C@@H](C)CO)C[C@@H](C)[C@H](CN(C)C(=O)CCN1CCCCC1)O2 | / | / | / | / | -2
CC(C)=N/N=C1/NC(=O)C(c2ccccc2)S1 (stereo not given) | 11 | / | 0 | 0 | 0
N=c1c(C(=O)NC2CCCCC2)cc2c(=O)n3ccccc3nc2n1CC1CCCO1 (stereo not given) | 6 | -17 | 0 | + | -1
N#Cc1c(Nc2ccccc2)c(C=NN=Cc2ccccc2)c[nH]c1=O | / | 10 | / | / | /
SMILES | GDH-TPI counter | Mtb hypoxia rep | FadD28 binding | FBA Mtb inh | BioA inh
Cc1ccc(/C=N/N=C/c2ccc(C)s2)s1 | 18 | / | 0 | 1 | /
CCOC(=O)C1Nc2ccccc2C2c3ccccc3CC12 (stereo not given) | 11 | 19 | -6 | 33* | 2
COc1ccccc1NC(=O)Nc1ccccc1C#N | 0 | 7 | -1 | 10 | -1
C[n+]1ccc(/C=C/c2ccccc2O)c2ccccc21 | -2 | -3 | -1 | -18 | /
CC(C)CC(=O)OC(C)(C)C1Cc2c(ccc3ccc(=O)oc23)O1 (stereo not given) | / | 6 | / | / | /
CCCn1c(-c2cccs2)nc2nc3ccccc3nc21 | 31* | 22 | -7 | + | 1
CC(C)(C)c1cc[n+](-c2[nH]c(=O)sc2/C=N/N=C(\[O-])c2cccnc2)cc1 | 32* | / | -4 | -3 | 0
C[C@@H]1CN([C@@H](C)CO)C(=O)c2cc(C#CC3(O)CCCC3)cnc2O[C@H]1CN(C)C(=O)Cc1ccccc1 | / | / | / | / | 2
CN(/N=C/c1ccccc1O)C(=S)c1ccccc1 | 32* | / | -1 | 1 | 1
CCN(CC(=O)Nc1c(F)cccc1F)C(=O)CN1C(=O)c2ccccc2C1=O | -2 | 5 | -2 | -1 | -3
Cc1nc(N2CCN(C)CC2)c2sc(=S)n(-c3ccccc3)c2n1 | 38* | / | -3 | 2 | 0
C[C@@H]1CN([C@H](C)CO)C(=O)c2cc(NC(=O)CCN3CCOCC3)ccc2O[C@@H]1CN(C)CC1CC1 | / | / | / | / | -4
O=C(O)CC1S/C(=N/N=Cc2ccc(-c3ccc(Cl)c([N+](=O)[O-])c3)o2)NC1=O (stereo not given) | / | 14 | / | / | /
O=C(CN1CCCC1)NCC(=O)Nc1ccc(F)cc1 | 11 | 3 | 0 | + | 2
Cc1nc2sc3c(c2c(=O)n1N=Cc1cccnc1)CCCC3 | / | 18 | / | / | /
O=C(N/N=C\C=C\c1ccc2c(c1)OCO2)C1COc2ccccc2O1 (stereo not given) | 40* | / | 0 | 4 | /
Cc1ccc(C(=O)NCc2ccc3c(c2)OCO3)c(C)c1 | 4 | 18 | -1 | 153* | 1
O=C(CC1S/C(=N/N=C/c2cccs2)NC1=O)Nc1ccccc1F (stereo not given) | 33* | / | -2 | 4 | /
O=C(Nc1cccc(C(F)(F)F)c1)/C(=C\c1ccco1)NC(=O)c1cccs1 | 35* | 2 | -2 | 0 | -1
O=c1sc(/C=N/Nc2ccccc2)c(Cl)n1Cc1ccccc1 | 86* | / | -2 | -1 | /
COc1ccccc1Oc1c(C)oc2c(CN(C)C)c(O)ccc2c1=O | 23 | 1 | -2 | + | 0
Cc1cccc(NC(=O)CN2C(=O)S/C(=C\c3cccn3-c3cccc(C(=O)O)c3)C2=O)c1 | 6 | 7 | 62* | -1 | 0
CCC1(OC(=O)CN)C(=O)OCc2c1cc1n(c2=O)Cc2cc3ccccc3nc2-1 (stereo not given) | 29 | 12 | -2 | + | -1
CSc1ccc(C=NNc2ccc(S(=O)(=O)Nc3ccccc3C(=O)O)cc2[N+](=O)[O-])cc1 | -5 | 10 | 5 | -5 | 1
CCC(=O)Nc1ccc2c(c1)OC[C@@H](C)N(CCc1ccccc1)C[C@@H](C)[C@H](OC)CN(C)C2=O | / | / | / | / | 2
COc1cc(/C=N/Nc2ccc(C(=O)O)cc2)cc(OC)c1OC | 41* | / | -1 | -1 | /
Cc1ccc2nc3c(cc(C(=O)NCCc4ccccc4)c(=N)n3CCN3CCOCC3)c(=O)n2c1 | 3 | -2 | -16 | 188* | 0

Compound activity as filed in PubChem BioAssay.
